# Measurements: paper PMC5540273 (PLoS ONE, 2017)
# Columns and labels:
# Settings in all cases: concentration: 1 μM, replicates: in singlicate; n = 1
# [1] = test system: PIM1
# [2] = test system: PIM2
# [3] = test system: PIM3
# [4] = test system: PIP5K1A
# [5] = test system: PIP5K1C
# [6] = test system: PIP5K2B
# [7] = test system: T1, PIP5K2C
# T1 construct: gene PIP4K2C
# [8] = test system: T2, PKAC-alpha
# T2 construct: gene PRKACA
# [9] = test system: T3, PKAC-beta
# T3 construct: gene PRKACB
# [10] = test system: PKMYT1
# [11] = test system: PKN1
# [12] = test system: PKN2
# [13] = test system: PLK1
# [14] = test system: PLK2
# [15] = test system: PLK3
# [16] = test system: PLK4
# [17] = test system: PRKCD
# [18] = test system: PRKCE
# [19] = test system: PRKCH
# [20] = test system: PRKCI
# 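Also: KINOMEscan kinase panel screen.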
Structure (SMILES),%Inh [1] [%],%Inh [2] [%],%Inh [3] [%],%Inh [4] [%],%Inh [5] [%],%Inh [6] [%],%Inh [7] [%],%Inh [8] [%],%Inh [9] [%],%Inh [10] [%],%Inh [11] [%],%Inh [12] [%],%Inh [13] [%],%Inh [14] [%],%Inh [15] [%],%Inh [16] [%],%Inh [17] [%],%Inh [18] [%],%Inh [19] [%],%Inh [20] [%]
CN1C(=O)C(Nc2ccc(Cl)c(C(=O)O)c2)=C(c2ccc(Cl)cc2)C1=O [SB-404290],0,0,0,11,0,0,0,0,4,0,91.6,31,18,24,18,0,0,35,0,0
COc1ccccc1-c1ccc2c(NC(=O)C3CC3)n[nH]c2n1 [SB-711239],13,0,0,41,53,30,19,6,2,0,12,2,10,0,0,0,0,3,27,0
COc1cc2nccc(Nc3ccc(NC(=O)c4ccc(C)cc4)c(O)c3)c2cc1OC.Cl [GW440132],0,0,0,0,50,0,4,12,0,4,0,0,0,0,0,13,24,0,17,12
Cc1ccc(NC(=O)Nc2cccc(Cl)c2)cc1-c1ccc(C(=O)Nc2ccncc2)cc1 [GSK1398468],15,0,0,0,33,0,28,0,4,0,0,0,0,0,1,0,0,12,5,0
CC(=O)Nc1nc2cnc(Nc3cc(NC(=O)c4cccc(CCC#N)c4)ccc3C)nc2s1,5,19,9,13,0,45,4,15,0,0,12,0,0,8,14,9,8,0,0,32
Cc1ccc(-c2cc(-c3c[nH]nc3-c3ccccn3)ccn2)cc1 [GW684088],20,0,2,50,71,8,67,30,0,0,0,0,0,0,0,0,0,16,0,12
Cc1csc(-c2nc(Nc3ccncc3)c3ccccc3n2)n1 [GW869640],31,0,17,0,29,2,2,14,44,16,0,23,51,40,31,24,21,37,0,30
Cc1ccccc1-n1cnc2c(N)ncnc21 [SKF-97510],0,0,2,0,0,0,0,10,0,0,0,0,0,0,0,0,0,0,0,0
Cc1cc(N2Cc3ccccc3C2)nc(Nc2ccc(S(=O)(=O)N3CCOCC3)cc2)n1.Cl [GSK1669917],14,0,0,0,75,10,0,0,0,21,0,0,0,8,0,0,0,3,10,17
C[C@@H]1CCCCN1c1cc(-c2ccc3c(N)n[nH]c3c2)nc(N)n1 [GSK2258759],0,0,7,0,44,4,0,0,0,2,6,0,0,0,0,42,0,0,0,22
